In PubChem BioAssay (EPA / NIEHS) one finds outcome and AC50 data, which are given here for 40 compounds.

The AC50 is the concentration giving half of the maximal activity seen.

The structures appear in SMILES notation. Calls of active or inactive are those of the source. Rule for the calls: active = hit-call score of the fitted dose curve at least 0.9, where 1 is the maximum; inactive = score below 0.9.

Read-out in this test: Urokinase-type plasminogen activator receptor (uPAR), PLAUR (gene 5329)
In words: BSK_4H_uPAR: BioMAP Diversity Plus: 4H Assay for Urokinase-type plasminogen activator receptor (uPAR) Biomarker Activity (AID 2283030). The conditions noted are these: primary human endothelial cells (HUVEC); actives raise or lower the signal. How it is done:
BSK_4H is a cell-based, multiplexed-readout assay that uses umbilical vein endothelium, a human vascular primary cell, with measurements taken at 24 hours after chemical dosing in a 96-well plate.BSK_4HAR is an assay component measured in the BSK_4H assay. It measures uPAR antibody related to regulation of gene expression using ELISA technology.Data from the assay component BSK_4HAR was analyzed into 1 assay endpoint. This assay endpoint, BSK_4HAR, was analyzed with bidirectional fitting relative to DMSO as the negative control and baseline of activity. Using a type of binding reporter, gain or loss-of-signal activity can be used to understand changes in the signaling as they relate to the gene PLAUR. Furthermore, this assay endpoint can be referred to as a primary readout, because this assay has produced multiple assay endpoints where this one serves a signaling function. To generalize the intended target to other relatable targets, this assay endpoint is annotated to the cytokine intended target family, where the subfamily is plasmogen activator.
The levels of cell surface (or secreted, indicated by the prefix "s") biomarker endpoints were measured by ELISA. Overt cytotoxicity to cells in confluent adherent cultures (all systems other than the BT system) was assessed by measuring total protein levels using sulforhodamine B (SRB) staining in parallel cultures at the time of biomarker measurements, indicated as SRB endpoints. For proliferation assays for adherent cell types, individual cell types are cultured at sub-confluence and relative cell numbers quantified by SRB staining at time points optimized for each system (48 h: 3C and CASM3C systems; 72 h: BT and HDF3CGF systems; 96 h: SAg system). SRB was performed by staining cells with 0.1% SRB after fixation with 10% TCA and reading wells at 560 nm.Viability and proliferation of PBMC (T cells) was quantified by Alamar Blue reduction for the SAg and BT systems. For PBMC viability (referred to as PBMC Cytotoxicity within the assay endpoint names), cells were plated (75,000/well in a 96-well plate) and then chemical samples added for 1 h before addition of activators, SEB and TSST-1 (20 ng/mL final concentration each). Cells were incubated for 90 h. Then, Alamar Blue (20 uL/well) (Invitrogen, Cat DAL1100) was added for 6 h, and the plates were read with a fluorescence microplate reader at 546/580 nm (excitation/emission). For PBMC proliferation, cells were plated and activated as above but incubated for only 16 h prior to addition of Alamar Blue. Plates were read after 6 h.
For `CCCCc1ccc2c(n1)[C@@H](c1ccc(OC)cc1C[C@H](C)C(=O)O)[C@H](C(=O)O)[C@H]2c1ccc2c(c1)OCO2`, the outcome was inactive. On to `Cc1c(C(=O)O)c(O)cc2c1C(=O)c1c(O)c([C@@H]3O[C@H](CO)[C@@H](O)[C@H](O)[C@H]3O)c(O)c(O)c1C2=O`, for which the outcome was inactive. In the case of `O=c1c(O)c(-c2ccc(O)c(O)c2)oc2cc(O)cc(O)c12`, the AC50 is 33.6 µM (active).

Take `C=CCOC(=O)c1ccccc1C(=O)OCC=C`: the result was inactive. For the compound `CC(=O)OCCOCCOCCOC(C)=O`, the result was inactive. In the case of `COc1cc(S(=O)(=O)O)c(C)cc1N=Nc1c(O)ccc2cc(S(=O)(=O)O)ccc12`, the outcome was inactive. As to `CC(=O)Oc1ccccc1C(=O)O`, the AC50 is 0.412 µM (active).

On to `CCOC(=O)C(C)(C)Oc1ccc(Cl)cc1`, for which the result was inactive. In the case of `CC(C)c1ccc(C(=O)N=C(N)N)cc1S(C)(=O)=O`, the result was inactive. For the compound `COc1ccc(S(=O)(=O)N2C(=O)[C@@](c3ccccc3OC)(N3C[C@H](O)C[C@H]3C(=O)N(C)C)c3cc(Cl)ccc32)c(OC)c1`, the AC50 is 8.31 µM (active).

Consider `Nc1ccccc1N`, for which the outcome was inactive. Take `O=C(N[C@@H](Cc1ccccc1)[C@@H](O)C(=O)N1C[C@@H](O)[C@@H](O)C1)c1cc2cc(Cl)ccc2[nH]1`: the outcome was inactive. `COc1ccc2c(c1)c(CC(=O)O)c(C)n2C(=O)c1ccc(Cl)cc1`: the outcome was inactive. Same read-out and setting: the same measure for `O=C(O)CCCCC(=O)O`: “inactive”. Same read-out and setting: the same measure for `CCOC(=O)CCC(=O)OCC`: “inactive”; for `CC1(C)NC(=O)NC1=O`: “inactive”. Still for that read-out and setting: the same measure for `COc1cc(C=O)ccc1O`: “inactive”. Turning to `Cc1ccc(C(C)C)c(O)c1`, the result was inactive. Same read-out and setting: the same measure for `COC(=O)c1ccc(O)cc1`: “inactive”. Still for that read-out and setting: the same measure for `CC1=C(/C=C/C(C)=C/C=C/C(C)=C/CO)C(C)(C)CCC1`: “inactive”; for `CCCCN(CCCC)CCCC`: “inactive”.

As for `CN[C@H]1CC[C@@H](c2ccc(Cl)c(Cl)c2)c2ccc(S(N)(=O)=O)cc21`, the AC50 was 20 µM (active).

Turning to `CCc1c(C(=O)NN2CCCCC2)nn(-c2ccc(Cl)cc2Cl)c1-c1ccc(Br)cc1`, the AC50 was 6.58 µM (active). Regarding `CN1CCCC1=O`, the outcome was inactive. The same measure, in the same setting: the same measure for `C=CCc1ccc(O)c(OC)c1`: “inactive”. Still for that read-out and setting: the result for `COCCOC[C@H](CC1(C(=O)NC2CCC(C(=O)O)CC2)CCCC1)C(=O)Oc1ccc2c(c1)CCC2` (stereo not given in full) reads “inactive”. Consider `CCCCCC(=O)O`, for which the outcome was inactive. Still for that read-out and setting: the same measure for `Cc1nc(-c2ccc3c(c2)CCN(CCC2CCC(NC(=O)/C=C/c4ccc(F)cc4)CC2)CC3)no1` (stereo not given): “inactive”; for `NS(=O)(=O)c1cc2c(cc1Cl)NCNS2(=O)=O`: “inactive”; for `Cc1ccc(C)c(O)c1C`: “inactive”. As to `c1cc(-c2ccncc2)ccn1`, the result was inactive.

`CCCCC(CC)COC(=O)CC(C(=O)OCC(CC)CCCC)S(=O)(=O)O` (stereo not given): the AC50 was 39 µM (active).

Take `CCCCOC(=O)CCCCCCCCC(=O)OCCCC`: the outcome was inactive. As for `COc1cc(-c2nc(NC(=O)c3cc4cc(C)cc(C)c4n3CC(=O)O)sc2CCC2CCCCC2)c(OC)cc1Cl`, the AC50 is 4.62 µM (active).

Turning to `Cc1ccc(N(C)C)cc1`, the outcome was inactive. Same read-out and setting: the same measure for `Cc1nc(C)nc(N2C[C@@H](C)N(c3ccnc([C@@H](C)O)n3)[C@@H](C)C2)n1`: “inactive”; for `CCCCCCCCCCCC(=O)OC`: “inactive”. Turning to `CCCCCCC(=O)OCC`, the result was inactive. `C[Si]1(C)O[Si](C)(C)O[Si](C)(C)O[Si](C)(C)O1`: the outcome was inactive. As for `Cc1oc(-c2ccccc2)nc1CCOc1cccc2c1ccn2CCC(=O)O`, the result was inactive.
